Reference: ChEMBL document CHEMBL1961873, “Compounds: GSK PKIS; Assays: Nanosyn kinase panel” (2012)

What was measured:
[1] = biological target: T1, Inhibitor of nuclear factor kappa-B kinase subunit epsilon (Homo sapiens) (UniProt Q14164); conditions: at 1 µM;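 also: reported values are averaged percent inhibition figures against human IKKε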
T1 sequence (whole entry): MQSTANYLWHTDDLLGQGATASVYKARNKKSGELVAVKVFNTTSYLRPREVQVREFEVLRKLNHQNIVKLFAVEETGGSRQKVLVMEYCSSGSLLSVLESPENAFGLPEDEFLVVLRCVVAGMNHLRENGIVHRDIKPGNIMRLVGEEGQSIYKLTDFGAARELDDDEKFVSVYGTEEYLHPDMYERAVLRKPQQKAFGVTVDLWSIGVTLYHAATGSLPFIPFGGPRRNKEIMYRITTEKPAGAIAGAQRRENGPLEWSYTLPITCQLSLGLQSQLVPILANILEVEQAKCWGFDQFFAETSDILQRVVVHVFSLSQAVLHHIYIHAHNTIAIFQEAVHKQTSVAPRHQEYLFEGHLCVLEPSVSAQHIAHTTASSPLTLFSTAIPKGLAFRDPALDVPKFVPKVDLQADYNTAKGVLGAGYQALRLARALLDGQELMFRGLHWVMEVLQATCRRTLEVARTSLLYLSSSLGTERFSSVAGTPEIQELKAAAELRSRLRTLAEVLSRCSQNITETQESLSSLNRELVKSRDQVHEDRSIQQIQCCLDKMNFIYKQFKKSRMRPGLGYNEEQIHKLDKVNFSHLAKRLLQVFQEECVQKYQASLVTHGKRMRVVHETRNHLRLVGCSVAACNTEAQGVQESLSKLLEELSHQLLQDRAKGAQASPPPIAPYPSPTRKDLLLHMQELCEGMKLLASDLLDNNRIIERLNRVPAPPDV

[2] = biological target: T2, Serine/threonine-protein kinase Nek1 (Homo sapiens) (UniProt Q96PY6); conditions: at 0.1 µM
T2 sequence (whole entry): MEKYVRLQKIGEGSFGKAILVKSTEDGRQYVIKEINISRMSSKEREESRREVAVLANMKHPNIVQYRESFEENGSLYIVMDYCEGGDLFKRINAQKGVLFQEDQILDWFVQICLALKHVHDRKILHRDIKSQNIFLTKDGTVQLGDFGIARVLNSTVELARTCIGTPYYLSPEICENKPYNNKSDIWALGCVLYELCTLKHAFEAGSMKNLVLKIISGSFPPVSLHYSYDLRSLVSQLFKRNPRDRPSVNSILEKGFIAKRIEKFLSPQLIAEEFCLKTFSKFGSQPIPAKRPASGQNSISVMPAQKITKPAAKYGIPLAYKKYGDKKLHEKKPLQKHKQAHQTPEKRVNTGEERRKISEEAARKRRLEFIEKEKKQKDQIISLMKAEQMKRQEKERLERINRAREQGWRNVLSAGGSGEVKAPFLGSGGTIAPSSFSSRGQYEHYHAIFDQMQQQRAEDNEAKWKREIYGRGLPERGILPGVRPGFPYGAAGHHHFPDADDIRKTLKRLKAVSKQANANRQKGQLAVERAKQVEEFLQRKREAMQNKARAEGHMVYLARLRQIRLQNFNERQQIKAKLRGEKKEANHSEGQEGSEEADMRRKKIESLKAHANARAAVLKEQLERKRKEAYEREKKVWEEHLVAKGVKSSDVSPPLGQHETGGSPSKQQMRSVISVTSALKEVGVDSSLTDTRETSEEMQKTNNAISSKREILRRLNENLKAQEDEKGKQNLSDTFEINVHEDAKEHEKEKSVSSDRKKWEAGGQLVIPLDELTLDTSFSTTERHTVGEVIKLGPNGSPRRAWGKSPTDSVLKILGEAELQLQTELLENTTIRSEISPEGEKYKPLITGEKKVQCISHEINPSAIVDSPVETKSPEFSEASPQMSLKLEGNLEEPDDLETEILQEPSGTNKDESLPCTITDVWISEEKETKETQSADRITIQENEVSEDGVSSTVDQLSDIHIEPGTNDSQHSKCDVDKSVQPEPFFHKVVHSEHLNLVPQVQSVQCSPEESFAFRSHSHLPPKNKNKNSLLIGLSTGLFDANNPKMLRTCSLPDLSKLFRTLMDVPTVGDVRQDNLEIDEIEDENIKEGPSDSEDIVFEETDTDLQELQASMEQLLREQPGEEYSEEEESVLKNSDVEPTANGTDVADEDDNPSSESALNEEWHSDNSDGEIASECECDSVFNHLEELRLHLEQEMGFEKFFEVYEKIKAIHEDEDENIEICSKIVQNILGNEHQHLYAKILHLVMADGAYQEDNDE

[3] = biological target: T2, Serine/threonine-protein kinase Nek1 (Homo sapiens); conditions: at 1 µM
[4] = biological target: T3, Serine/threonine-protein kinase Nek2 (Homo sapiens) (UniProt P51955); conditions: at 0.1 µM
T3 sequence (whole entry): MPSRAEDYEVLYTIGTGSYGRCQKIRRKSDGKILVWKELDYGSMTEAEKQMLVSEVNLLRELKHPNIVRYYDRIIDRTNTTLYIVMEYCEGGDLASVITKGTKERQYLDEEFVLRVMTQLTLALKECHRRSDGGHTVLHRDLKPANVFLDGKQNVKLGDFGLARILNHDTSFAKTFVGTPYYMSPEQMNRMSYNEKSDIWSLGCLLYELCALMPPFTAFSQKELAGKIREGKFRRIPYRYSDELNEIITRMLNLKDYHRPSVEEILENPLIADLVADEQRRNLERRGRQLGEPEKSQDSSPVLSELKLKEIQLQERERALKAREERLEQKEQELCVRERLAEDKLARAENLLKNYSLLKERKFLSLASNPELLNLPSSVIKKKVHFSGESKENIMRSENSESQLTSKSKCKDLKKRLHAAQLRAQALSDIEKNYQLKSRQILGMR

[5] = biological target: T3, Serine/threonine-protein kinase Nek2 (Homo sapiens); conditions: at 1 µM
[6] = biological target: Serine/threonine-protein kinase Nek6 (Homo sapiens) (UniProt Q9HC98); conditions: at 0.1 µM
[7] = biological target: Serine/threonine-protein kinase Nek6 (Homo sapiens) (UniProt Q9HC98); conditions: at 1 µM
[8] = biological target: Serine/threonine-protein kinase Nek7 (Homo sapiens) (UniProt Q8TDX7); conditions: at 0.1 µM
[9] = biological target: Serine/threonine-protein kinase Nek7 (Homo sapiens) (UniProt Q8TDX7); conditions: at 1 µM
[10] = biological target: T4, Serine/threonine-protein kinase Nek9 (Homo sapiens) (UniProt Q8TD19); conditions: at 0.1 µM
T4 sequence (whole entry): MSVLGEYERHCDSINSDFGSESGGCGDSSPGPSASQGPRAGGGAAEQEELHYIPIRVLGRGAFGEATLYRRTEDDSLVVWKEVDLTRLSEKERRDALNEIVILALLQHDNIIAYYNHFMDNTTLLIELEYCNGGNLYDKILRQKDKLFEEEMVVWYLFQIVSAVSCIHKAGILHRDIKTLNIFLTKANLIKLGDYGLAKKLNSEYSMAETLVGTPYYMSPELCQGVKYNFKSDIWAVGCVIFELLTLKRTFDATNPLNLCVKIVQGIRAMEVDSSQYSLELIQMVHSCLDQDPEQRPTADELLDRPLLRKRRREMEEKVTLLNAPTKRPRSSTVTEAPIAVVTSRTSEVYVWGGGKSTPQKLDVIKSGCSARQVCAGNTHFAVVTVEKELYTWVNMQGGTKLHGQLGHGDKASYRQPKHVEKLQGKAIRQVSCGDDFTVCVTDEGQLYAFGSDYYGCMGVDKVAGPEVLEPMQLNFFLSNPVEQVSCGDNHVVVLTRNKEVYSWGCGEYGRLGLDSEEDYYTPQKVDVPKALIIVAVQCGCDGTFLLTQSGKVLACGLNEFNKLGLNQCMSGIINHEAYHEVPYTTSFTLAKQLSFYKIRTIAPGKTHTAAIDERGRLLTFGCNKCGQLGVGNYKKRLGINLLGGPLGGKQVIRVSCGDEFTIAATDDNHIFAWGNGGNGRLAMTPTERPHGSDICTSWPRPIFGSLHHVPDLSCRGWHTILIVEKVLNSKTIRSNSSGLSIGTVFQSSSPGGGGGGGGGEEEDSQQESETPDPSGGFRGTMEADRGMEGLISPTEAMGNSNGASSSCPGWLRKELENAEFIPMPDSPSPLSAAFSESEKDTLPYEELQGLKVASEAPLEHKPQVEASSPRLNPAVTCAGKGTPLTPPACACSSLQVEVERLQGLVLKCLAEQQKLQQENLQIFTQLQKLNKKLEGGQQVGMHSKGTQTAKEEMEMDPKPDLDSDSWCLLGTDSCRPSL

[11] = biological target: T4, Serine/threonine-protein kinase Nek9 (Homo sapiens); conditions: at 1 µM
[12] = biological target: Serine/threonine-protein kinase PLK1 (Homo sapiens) (UniProt P53350); conditions: at 0.1 µM
[13] = biological target: Serine/threonine-protein kinase PLK1 (Homo sapiens) (UniProt P53350); conditions: at 1 µM
[14] = biological target: T5, Dual specificity protein kinase TTK (Homo sapiens) (UniProt P33981); conditions: at 0.1 µM
T5 sequence (whole entry): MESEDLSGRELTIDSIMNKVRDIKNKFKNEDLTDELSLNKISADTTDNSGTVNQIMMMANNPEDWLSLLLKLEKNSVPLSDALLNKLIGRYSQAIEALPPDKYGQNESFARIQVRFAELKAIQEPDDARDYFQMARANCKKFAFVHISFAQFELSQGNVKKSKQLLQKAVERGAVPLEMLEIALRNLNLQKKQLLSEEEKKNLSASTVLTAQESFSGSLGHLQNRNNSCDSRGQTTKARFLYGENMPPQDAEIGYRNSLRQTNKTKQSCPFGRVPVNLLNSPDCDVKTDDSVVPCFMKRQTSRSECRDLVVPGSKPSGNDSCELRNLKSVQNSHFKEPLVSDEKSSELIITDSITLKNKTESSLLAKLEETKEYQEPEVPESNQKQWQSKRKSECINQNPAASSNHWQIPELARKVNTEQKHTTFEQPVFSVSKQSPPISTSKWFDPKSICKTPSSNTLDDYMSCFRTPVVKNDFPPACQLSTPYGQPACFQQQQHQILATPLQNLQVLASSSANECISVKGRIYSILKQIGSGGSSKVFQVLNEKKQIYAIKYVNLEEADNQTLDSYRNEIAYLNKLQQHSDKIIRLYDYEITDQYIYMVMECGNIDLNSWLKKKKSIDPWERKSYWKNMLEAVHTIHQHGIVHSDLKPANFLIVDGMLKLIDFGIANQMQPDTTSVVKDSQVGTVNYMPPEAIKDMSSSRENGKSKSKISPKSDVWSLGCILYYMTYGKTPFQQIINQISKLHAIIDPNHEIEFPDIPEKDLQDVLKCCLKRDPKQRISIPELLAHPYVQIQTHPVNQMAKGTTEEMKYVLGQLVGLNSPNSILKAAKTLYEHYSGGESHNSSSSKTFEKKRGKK

[15] = tested on: T6, Receptor-type tyrosine-protein kinase FLT3 (Homo sapiens), P36888 [D835Y]; conditions: at 1 µM
T6 sequence (whole entry): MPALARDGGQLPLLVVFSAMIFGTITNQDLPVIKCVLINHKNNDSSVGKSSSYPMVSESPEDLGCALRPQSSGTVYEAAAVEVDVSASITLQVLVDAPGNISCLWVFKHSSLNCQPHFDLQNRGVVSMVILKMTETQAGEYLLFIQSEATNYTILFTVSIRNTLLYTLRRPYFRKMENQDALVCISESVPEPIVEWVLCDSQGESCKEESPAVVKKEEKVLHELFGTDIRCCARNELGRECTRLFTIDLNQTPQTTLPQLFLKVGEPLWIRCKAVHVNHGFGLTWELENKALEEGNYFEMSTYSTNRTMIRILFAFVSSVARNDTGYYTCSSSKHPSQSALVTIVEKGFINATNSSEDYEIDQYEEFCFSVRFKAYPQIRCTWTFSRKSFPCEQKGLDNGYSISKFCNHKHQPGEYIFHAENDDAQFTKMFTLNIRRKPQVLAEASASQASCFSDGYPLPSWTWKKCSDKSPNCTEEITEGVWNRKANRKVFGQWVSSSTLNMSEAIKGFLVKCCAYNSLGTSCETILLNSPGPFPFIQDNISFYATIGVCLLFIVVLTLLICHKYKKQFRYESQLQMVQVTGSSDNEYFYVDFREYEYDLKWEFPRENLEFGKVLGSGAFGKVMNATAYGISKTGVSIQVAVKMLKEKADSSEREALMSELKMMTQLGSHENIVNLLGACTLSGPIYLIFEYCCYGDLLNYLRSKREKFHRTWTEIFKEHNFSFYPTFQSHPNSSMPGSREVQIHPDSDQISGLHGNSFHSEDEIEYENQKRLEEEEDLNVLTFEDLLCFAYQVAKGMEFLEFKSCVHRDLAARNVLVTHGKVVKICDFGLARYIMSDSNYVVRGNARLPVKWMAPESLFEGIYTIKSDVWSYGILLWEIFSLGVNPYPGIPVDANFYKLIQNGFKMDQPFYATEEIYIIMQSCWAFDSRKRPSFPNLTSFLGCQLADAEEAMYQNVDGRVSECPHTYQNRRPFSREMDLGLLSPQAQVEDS

[16] = biological target: Vascular endothelial growth factor receptor 3 (Homo sapiens) (UniProt P35916); conditions: at 0.1 µM
[17] = biological target: Vascular endothelial growth factor receptor 3 (Homo sapiens) (UniProt P35916); conditions: at 1 µM
[18] = biological target: Macrophage colony-stimulating factor 1 receptor (Homo sapiens) (UniProt P07333); conditions: at 0.1 µM
[19] = biological target: Macrophage colony-stimulating factor 1 receptor (Homo sapiens) (UniProt P07333); conditions: at 1 µM
[20] = biological target: Tyrosine-protein kinase Fyn (Homo sapiens) (UniProt P06241); conditions: at 0.1 µM
Chain of Tyrosine-protein kinase Fyn (Homo sapiens) (P06241 2-537 limits assumed): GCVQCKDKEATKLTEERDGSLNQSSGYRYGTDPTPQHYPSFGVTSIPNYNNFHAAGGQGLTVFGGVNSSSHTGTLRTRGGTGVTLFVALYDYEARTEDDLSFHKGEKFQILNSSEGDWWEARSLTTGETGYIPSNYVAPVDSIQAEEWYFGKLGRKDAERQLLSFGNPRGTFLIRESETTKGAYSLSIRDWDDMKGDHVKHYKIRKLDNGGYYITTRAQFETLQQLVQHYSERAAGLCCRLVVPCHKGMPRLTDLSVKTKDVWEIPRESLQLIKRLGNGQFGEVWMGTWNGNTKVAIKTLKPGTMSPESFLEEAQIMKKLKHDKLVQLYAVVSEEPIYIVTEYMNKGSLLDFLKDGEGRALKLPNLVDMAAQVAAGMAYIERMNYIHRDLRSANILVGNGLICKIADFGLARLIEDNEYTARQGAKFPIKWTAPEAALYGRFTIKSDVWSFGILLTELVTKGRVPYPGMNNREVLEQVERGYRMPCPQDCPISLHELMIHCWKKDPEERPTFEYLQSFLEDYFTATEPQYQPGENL

Chain of Macrophage colony-stimulating factor 1 receptor (Homo sapiens) (P07333 whole entry): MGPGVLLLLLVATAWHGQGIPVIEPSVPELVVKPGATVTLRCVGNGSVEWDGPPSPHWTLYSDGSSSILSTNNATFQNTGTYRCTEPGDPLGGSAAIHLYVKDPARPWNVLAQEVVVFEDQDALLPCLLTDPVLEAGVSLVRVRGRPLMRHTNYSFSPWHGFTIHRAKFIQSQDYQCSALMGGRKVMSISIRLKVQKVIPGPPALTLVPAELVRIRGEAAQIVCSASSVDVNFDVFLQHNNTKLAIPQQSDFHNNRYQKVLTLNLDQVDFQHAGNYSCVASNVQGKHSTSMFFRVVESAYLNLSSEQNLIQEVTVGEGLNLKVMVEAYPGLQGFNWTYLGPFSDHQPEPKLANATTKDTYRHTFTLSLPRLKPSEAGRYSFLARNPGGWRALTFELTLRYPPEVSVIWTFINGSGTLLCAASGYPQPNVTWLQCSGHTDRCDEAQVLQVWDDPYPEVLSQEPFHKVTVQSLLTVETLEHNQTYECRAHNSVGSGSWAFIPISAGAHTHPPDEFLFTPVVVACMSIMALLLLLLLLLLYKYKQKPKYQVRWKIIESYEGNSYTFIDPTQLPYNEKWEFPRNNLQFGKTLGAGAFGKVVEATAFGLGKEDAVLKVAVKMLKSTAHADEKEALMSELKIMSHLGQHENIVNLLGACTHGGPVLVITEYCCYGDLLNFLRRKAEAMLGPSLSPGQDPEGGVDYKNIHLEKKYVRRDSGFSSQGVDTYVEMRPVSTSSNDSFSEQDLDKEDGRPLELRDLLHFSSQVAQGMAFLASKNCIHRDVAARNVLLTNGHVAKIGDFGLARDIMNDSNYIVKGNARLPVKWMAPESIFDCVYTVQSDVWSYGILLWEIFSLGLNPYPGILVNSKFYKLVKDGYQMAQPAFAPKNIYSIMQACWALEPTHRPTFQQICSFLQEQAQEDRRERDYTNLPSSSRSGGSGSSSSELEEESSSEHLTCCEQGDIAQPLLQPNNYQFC
Chain of Serine/threonine-protein kinase Nek6 (Homo sapiens) (Q9HC98 whole entry): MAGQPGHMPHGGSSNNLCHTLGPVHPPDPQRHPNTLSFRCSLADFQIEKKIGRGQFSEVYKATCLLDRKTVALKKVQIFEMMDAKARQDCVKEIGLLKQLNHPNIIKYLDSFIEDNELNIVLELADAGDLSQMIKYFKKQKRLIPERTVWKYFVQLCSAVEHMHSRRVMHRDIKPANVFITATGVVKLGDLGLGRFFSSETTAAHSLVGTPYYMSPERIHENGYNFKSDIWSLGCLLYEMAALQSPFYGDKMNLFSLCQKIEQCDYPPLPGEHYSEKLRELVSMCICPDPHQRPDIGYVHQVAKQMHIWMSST
Chain of Vascular endothelial growth factor receptor 3 (Homo sapiens) (P35916 whole entry): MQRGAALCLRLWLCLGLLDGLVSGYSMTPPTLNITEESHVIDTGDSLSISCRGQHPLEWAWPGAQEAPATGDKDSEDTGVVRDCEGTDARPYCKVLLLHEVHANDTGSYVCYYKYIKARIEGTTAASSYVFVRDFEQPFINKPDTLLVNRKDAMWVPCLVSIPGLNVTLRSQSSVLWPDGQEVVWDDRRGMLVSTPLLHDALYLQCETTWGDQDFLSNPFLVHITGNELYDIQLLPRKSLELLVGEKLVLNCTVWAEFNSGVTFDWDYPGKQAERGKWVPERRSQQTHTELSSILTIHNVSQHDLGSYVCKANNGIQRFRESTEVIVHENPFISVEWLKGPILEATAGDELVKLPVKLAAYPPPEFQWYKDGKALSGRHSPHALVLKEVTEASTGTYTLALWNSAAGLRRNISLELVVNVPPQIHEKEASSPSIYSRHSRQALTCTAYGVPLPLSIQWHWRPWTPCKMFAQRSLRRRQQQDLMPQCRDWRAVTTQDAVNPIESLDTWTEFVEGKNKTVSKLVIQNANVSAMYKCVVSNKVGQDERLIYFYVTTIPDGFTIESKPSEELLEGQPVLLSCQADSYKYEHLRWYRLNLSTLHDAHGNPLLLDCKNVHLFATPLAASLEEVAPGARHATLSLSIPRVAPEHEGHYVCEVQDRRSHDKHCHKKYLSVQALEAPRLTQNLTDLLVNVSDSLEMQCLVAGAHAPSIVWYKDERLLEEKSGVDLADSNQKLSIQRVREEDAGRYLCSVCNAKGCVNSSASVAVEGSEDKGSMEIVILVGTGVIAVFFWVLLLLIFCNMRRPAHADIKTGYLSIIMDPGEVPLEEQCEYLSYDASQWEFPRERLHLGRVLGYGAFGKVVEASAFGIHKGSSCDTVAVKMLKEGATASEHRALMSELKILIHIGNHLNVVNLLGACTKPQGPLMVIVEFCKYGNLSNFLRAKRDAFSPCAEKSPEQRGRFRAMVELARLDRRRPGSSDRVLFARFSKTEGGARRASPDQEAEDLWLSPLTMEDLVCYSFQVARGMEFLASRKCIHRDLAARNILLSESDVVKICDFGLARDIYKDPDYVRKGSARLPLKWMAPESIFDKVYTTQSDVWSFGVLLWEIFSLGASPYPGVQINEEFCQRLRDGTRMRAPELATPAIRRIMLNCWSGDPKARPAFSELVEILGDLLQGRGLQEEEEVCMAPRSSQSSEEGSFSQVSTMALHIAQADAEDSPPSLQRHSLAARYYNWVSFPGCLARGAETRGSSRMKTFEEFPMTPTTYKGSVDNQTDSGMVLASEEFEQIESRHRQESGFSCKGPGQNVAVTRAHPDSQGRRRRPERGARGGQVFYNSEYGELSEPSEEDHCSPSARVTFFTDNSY
Chain of Serine/threonine-protein kinase Nek7 (Homo sapiens) (Q8TDX7 whole entry, looked up): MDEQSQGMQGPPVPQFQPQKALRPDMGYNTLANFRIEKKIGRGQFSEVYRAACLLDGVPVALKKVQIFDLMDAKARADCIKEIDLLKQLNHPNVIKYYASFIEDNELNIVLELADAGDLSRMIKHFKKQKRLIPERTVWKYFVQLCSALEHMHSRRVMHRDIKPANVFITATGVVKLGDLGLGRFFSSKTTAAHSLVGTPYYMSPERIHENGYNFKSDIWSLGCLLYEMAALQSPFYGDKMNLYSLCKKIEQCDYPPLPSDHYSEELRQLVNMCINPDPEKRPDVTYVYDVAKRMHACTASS
Chain of Serine/threonine-protein kinase PLK1 (Homo sapiens) (P53350 whole entry): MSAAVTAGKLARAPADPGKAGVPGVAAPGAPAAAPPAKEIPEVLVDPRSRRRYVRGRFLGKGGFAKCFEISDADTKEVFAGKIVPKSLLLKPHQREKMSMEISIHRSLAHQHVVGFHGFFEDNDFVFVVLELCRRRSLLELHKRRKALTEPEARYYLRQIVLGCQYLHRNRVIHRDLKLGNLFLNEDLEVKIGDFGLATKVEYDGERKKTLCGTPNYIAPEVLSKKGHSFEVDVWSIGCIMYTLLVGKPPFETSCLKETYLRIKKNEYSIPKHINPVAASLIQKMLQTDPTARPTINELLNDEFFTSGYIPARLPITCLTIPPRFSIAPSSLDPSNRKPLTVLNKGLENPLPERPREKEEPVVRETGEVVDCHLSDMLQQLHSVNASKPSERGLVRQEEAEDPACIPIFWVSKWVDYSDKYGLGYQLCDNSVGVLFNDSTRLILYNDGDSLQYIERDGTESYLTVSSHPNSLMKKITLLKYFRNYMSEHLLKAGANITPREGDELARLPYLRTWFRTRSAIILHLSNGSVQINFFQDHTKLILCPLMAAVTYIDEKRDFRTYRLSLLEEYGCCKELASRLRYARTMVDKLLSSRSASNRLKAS

SMILES | inhibition [1] [%] | inhibition [2] [%] | inhibition [3] [%] | inhibition [4] [%] | inhibition [5] [%] | inhibition [6] [%] | inhibition [7] [%] | inhibition [8] [%] | inhibition [9] [%] | inhibition [10] [%] | inhibition [11] [%] | inhibition [12] [%] | inhibition [13] [%] | inhibition [14] [%] | inhibition [15] [%] | inhibition [16] [%] | inhibition [17] [%] | inhibition [18] [%] | inhibition [19] [%] | inhibition [20] [%]
COc1c(C(N)=O)cc(-c2ccc(Cl)cc2)cc1-c1ccc(S(N)(=O)=O)cc1 | 5.47 | 2.17 | 4.16 | 6.76 | 5.43 | 0.6 | 1.71 | 4.31 | 10.4 | 4.85 | 5.67 | 4.84 | 8.71 | 11.8 | 0.7 | 2.5 | 0.39 | 5.24 | 4.74 | 1.12
CS(=O)(=O)Nc1ccc(-c2ccc3c(NC(=O)C4CC4)n[nH]c3c2)cc1 | 2.67 | 1.54 | -3.13 | 4.81 | 3.7 | 1.17 | -2.29 | 4.35 | 2.55 | 2.89 | -0.22 | 4.12 | 4.87 | 7.49 | 3.86 | -0.12 | 2.39 | 1.7 | 3.16 | 0.67
